Broadly, the AC50 is the concentration giving half of the maximal activity seen.

The text below walks through data of PubChem BioAssay (EPA / NIEHS).

The nature of experiment [1]: CCTE_Harrill_HTTr_Viability_MCF7: CCTE's 6-hour Cell Viability Assessment for the High-Throughput Transcriptomics (HTTr) Platform, in MCF-7 cells cultured in DMEM + 10% fetal bovine serum, Harrill Lab (AID 2284010). In a few lines:
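Membrane integrity was scored by high-content imaging of propidium iodide dye exclusion after a 6 h exposure across an eight-point dilution series. Data were fitted bidirectionally relative to DMSO as negative control and baseline.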

Experiment [2] can be described thus: CCTE_Harrill_HTTr_Apoptosis_MCF7: CCTE's 6-hour Apoptosis Assessment for the High-Throughput Transcriptomics (HTTr) Platform, in MCF-7 cells cultured in DMEM + 10% fetal bovine serum, Harrill Lab (AID 2284011). In a few lines:
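MCF-7 cells in DMEM + 10% fetal bovine serum were exposed to chemicals for 6 hours over an eight-point dilution series. Caspase-3/7 activation was imaged by high content imaging with CellEvent Caspase 3/7 Green; bidirectional fitting used DMSO as baseline.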

Experiment [3] is described as follows: CCTE_Harrill_HTTr_CellCount_MCF7: CCTE's Cell Proliferation Assessment for the High-Throughput Transcriptomics (HTTr) Platform, Harrill Lab (AID 2284012; active = hit-call score of the fitted dose curve at least 0.9, where 1 is the maximum;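 also: cells exposed to compound for six hours; intended direction is loss of nuclei count meaning fewer cells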). In a few lines:
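MCF-7 cells were exposed for 6 h to an eight-point dilution series; Hoechst-labeled nuclei were counted by high content imaging. Curves were fitted bidirectionally against DMSO as negative control and baseline, with signal loss indicating reduced cell count.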

Structures are written as SMILES. Results filed as inconclusive are left out. Active and inactive are the calls of the source. The calls were made as follows, unless noted: active = hit-call score of the fitted dose curve at least 0.9, where 1 is the maximum; inactive = score below 0.9.

Consider `c1ccc2sc(SN(C3CCCCC3)C3CCCCC3)nc2c1`, for which the result in experiment [1] and in experiment [2] was inactive.

As for `CC(C)=CCO`, the result in experiment [1] and in experiment [2] was inactive.

In the case of `CCCCCCCCC`, the outcome in experiment [1], in experiment [2] and in experiment [3] was inactive.

Regarding `O=P(c1ccccc1)(c1ccccc1)c1ccccc1`, the result in experiment [1], in experiment [2] and in experiment [3] was inactive.

Regarding `CCCCCC(CO)CCC` (stereo not drawn), the outcome in experiment [1], in experiment [2] and in experiment [3] was inactive.

In the case of `COc1cc2ncnc(Nc3cccc(Cl)c3)c2cc1OC`, the outcome in experiment [1], in experiment [2] and in experiment [3] was inactive.

Regarding `CC(C)(Oc1ccc(CCNC(=O)c2ccc(Cl)cc2)cc1)C(=O)O`, the result in experiment [1], in experiment [2] and in experiment [3] was inactive.

For `CC1(C)[C@H]2CC[C@]1(C)[C@H](O)C2`, the result in experiment [1], in experiment [2] and in experiment [3] was inactive.

For `O=C(O)CN(CCN(CC(=O)O)CC(=O)O)CCN(CC(=O)O)CC(=O)O`, the result in experiment [1], in experiment [2] and in experiment [3] was inactive.

Regarding `C=C(C)[C@@H]1CC[C@@H](C)C[C@@H]1O`, the outcome in experiment [1], in experiment [2] and in experiment [3] was inactive.

In the case of `CCN(CC)c1ccc2c(-c3ccccc3C(=O)O)c3ccc(=[N+](CC)CC)cc-3oc2c1`, the AC50 in experiment [1] was 0.394 µM (active). The result in experiment [2] and in experiment [3] was inactive.

With `COc1ccc(O)cc1`, the result in experiment [1], in experiment [2] and in experiment [3] was inactive.

`CCCCNC(=O)NS(=O)(=O)c1ccc(C)cc1`: the result in experiment [1], in experiment [2] and in experiment [3] was inactive.

For the compound `O=C(O)c1cn(C2CC2)c2cc(N3CCNCC3)c(F)cc2c1=O`, the result in experiment [1], in experiment [2] and in experiment [3] was inactive.

In the case of `Cc1ccc(C=O)cc1`, the result in experiment [1], in experiment [2] and in experiment [3] was inactive.

On to `CN(C)CCOCCN(C)C`, for which the result in experiment [1], in experiment [2] and in experiment [3] was inactive.

Turning to `OCCOCCOCCOCCO`, the result in experiment [1], in experiment [2] and in experiment [3] was inactive.

As to `CN1[C@@H]2CC(OC(=O)[C@H](CO)c3ccccc3)C[C@H]1[C@@H]1O[C@@H]12` (stereo partly drawn), the result in experiment [1], in experiment [2] and in experiment [3] was inactive.

`Cc1ccc(O)c(C(C)(C)C)c1`: the result in experiment [1], in experiment [2] and in experiment [3] was inactive.

Take `CC(c1cc2ccccc2s1)N(O)C(N)=O` (stereo not drawn): the outcome in experiment [1], in experiment [2] and in experiment [3] was inactive.

Consider `CC1=CCC(O)(C(C)C)CC1` (stereo not drawn), for which the result in experiment [1], in experiment [2] and in experiment [3] was inactive.

Turning to `CC(=O)C(=O)O`, the result in experiment [1], in experiment [2] and in experiment [3] was inactive.

`Clc1ccc(Cl)c(Cl)c1Cl`: the result in experiment [1], in experiment [2] and in experiment [3] was inactive.

`O=C(O)c1ccc(C(=O)O)cc1`: the result in experiment [1], in experiment [2] and in experiment [3] was inactive.

For the compound `NCCCCCCN`, the outcome in experiment [1], in experiment [2] and in experiment [3] was inactive.

As for `CC(=O)/C=C/C1=C(C)CCCC1(C)C`, the result in experiment [1], in experiment [2] and in experiment [3] was inactive.

As for `CNCCCC12CCC(c3ccccc31)c1ccccc12`, the AC50 in experiment [1] is 47.3 µM (active). Besides, the outcome in experiment [2] and in experiment [3] was inactive.

In the case of `CCC(C)CCCC(C)(C)O` (stereo not drawn), the result in experiment [1], in experiment [2] and in experiment [3] was inactive.

Take `CC(C)C[C@H]1C(=O)N2CCC[C@H]2[C@]2(O)O[C@](NC(=O)[C@@H]3C=C4c5cccc6[nH]c(Br)c(c56)C[C@H]4N(C)C3)(C(C)C)C(=O)N12`: the result in experiment [1], in experiment [2] and in experiment [3] was inactive.

`C=CCOc1nc(OCC=C)nc(OCC=C)n1`: the outcome in experiment [1], in experiment [2] and in experiment [3] was inactive.

For the compound `CC(=O)OCCOC(C)=O`, the outcome in experiment [1], in experiment [2] and in experiment [3] was inactive.

`O=C1C(c2[nH]c3ccc(S(=O)(=O)O)cc3c2O)=Nc2ccc(S(=O)(=O)O)cc21`: the result in experiment [1], in experiment [2] and in experiment [3] was inactive.

For `O=[N+]([O-])c1cc(C(F)(F)F)ccc1Cl`, the outcome in experiment [1], in experiment [2] and in experiment [3] was inactive.

Take `CNC(=O)Oc1ccc2c(c1)[C@]1(C)CCN(C)[C@@H]1N2C`: the result in experiment [1], in experiment [2] and in experiment [3] was inactive.

For the compound `CCCCCCCCCCCCCCCC(=O)O`, the result in experiment [1], in experiment [2] and in experiment [3] was inactive.

On to `CC(C)Oc1ccccc1O`, for which the outcome in experiment [1], in experiment [2] and in experiment [3] was inactive.

Take `Cc1ccc(C(C)C)cc1O`: the outcome in experiment [1], in experiment [2] and in experiment [3] was inactive.

Turning to `CC1(C)CCC(C)(C)c2cc(C(=O)Nc3ccc(C(=O)O)cc3)ccc21`, the outcome in experiment [1], in experiment [2] and in experiment [3] was inactive.

Take `CC1CCC2CC1C2(C)C` (stereo not drawn): the result in experiment [1], in experiment [2] and in experiment [3] was inactive.

For the compound `Cc1ccc(C=O)s1`, the result in experiment [1], in experiment [2] and in experiment [3] was inactive.
